Assay results: PubChem BioAssay (NCI)
This is part of a sample that, as a whole, favours compounds with a hit. Of some 83,000 tested, about 20% had one in any assay.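 Negative percent growth values reflect cell death: -40 means 40% of the cells present at the start died, and -100 means all died.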 A number with no mark means an inactive call. Calls of active or inactive are those of the source. Rule for the calls: active = growth percent below 10; inactive = the rest.

How the values were obtained:
Assay in all cases: NCI-60 one-dose screen, 48 h (100 = growth as untreated, 0 = no growth, -100 = all killed)
Details in all cases: 10 µM unless noted
[1] = tested on: EKVX NSCLC
[2] = tested on: SN12C renal
[3] = tested on: UO-31 renal
[4] = tested on: TK-10 renal
[5] = tested on: ACHN renal
[6] = tested on: A498 renal
[7] = tested on: CCRF-CEM leukemia
[8] = tested on: MOLT-4 leukemia
[9] = tested on: SR leukemia
[10] = tested on: CAKI-1 renal

Q: Which results are given for `C=C(C)[C@H]1CC/C(C)=C/CC[C@]2(C)O[C@H]2CC/C(COC(C)=O)=C\C1=O`?
A: growth [1]: 44.3%; growth [2]: 104%; growth [3]: 69.4%; growth [4]: 117%; growth [5]: 98.9%; growth [6]: 91.1%; growth [7]: 103%; growth [8]: 90.2%; growth [9]: 56.7%

Q: For `CN1CCCC1c1cccnc1` (configuration not stated), which growth [1] is on record?
A: 123%

Q: And the growth [2]?
A: 94.2%

Q: What about the growth [3] of the same molecule?
A: 97%

Q: What about the growth [4] of the same molecule?
A: 132%

Q: And the growth [10]?
A: 120%

Q: What about the growth [6] of the same molecule?
A: 94.1%

Q: What about the growth [7] of the same molecule?
A: 70%

Q: What about the growth [8] of the same molecule?
A: 101%

Q: What about the growth [9] of the same molecule?
A: 85.7%

Q: How did the growth [1] turn out when `Cn1cc(-c2nc(-c3c[nH]c4ncc(F)cc34)cs2)c2cccnc21` was run?
A: 84.3%

Q: What about the growth [2] of the same molecule?
A: 101%

Q: What about the growth [3] of the same molecule?
A: 100%

Q: And the growth [4]?
A: 124%

Q: What about the growth [10] of the same molecule?
A: 92.5%

Q: And the growth [6]?
A: 109%

Q: And the growth [7]?
A: 102%

Q: What about the growth [8] of the same molecule?
A: 101%

Q: With `COc1ccc2nc3cc(Cl)ccc3c(Nc3cc(C(C)C)c(O)cc3C)c2c1` as the molecule, how does the growth [1] read?
A: 25%

Q: And the growth [2]?
A: 54.9%

Q: What about the growth [3] of the same molecule?
A: -6.15% (active)

Q: What about the growth [4] of the same molecule?
A: 15.7%

Q: What about the growth [5] of the same molecule?
A: 61.6%

Q: And the growth [6]?
A: 60.2%

Q: And the growth [7]?
A: -25.9% (active)

Q: And the growth [8]?
A: 18%

Q: What about the growth [9] of the same molecule?
A: 16.9%

Q: With `O=[P@@]1(c2ccccc2)O[C@H](COCc2ccccc2)[C@@H](OCc2ccccc2)[C@H](OCc2ccccc2)[C@H]1NCc1ccccc1` as the molecule, how does the growth [1] read?
A: 17.6%

Q: And the growth [2]?
A: -39.4% (active)

Q: And the growth [3]?
A: -7.83% (active)

Q: And the growth [4]?
A: 13.5%

Q: And the growth [5]?
A: 10%

Q: What about the growth [7] of the same molecule?
A: 15.9%

Q: What about the growth [8] of the same molecule?
A: 0.343% (active)

Q: What about the growth [9] of the same molecule?
A: -2.72% (active)

Q: What does the source list for `Oc1ccccc1C=Nc1ccccc1N=Cc1ccccc1O.[Cu+2]`?
A: growth [1]: 67.1%; growth [2]: 60.3%; growth [3]: 24%; growth [4]: 84.1%; growth [10]: 68.6%; growth [6]: 92.8%; growth [7]: 27.9%; growth [8]: 3.28% (active); growth [9]: 66.3%

Q: With `CC1CC(C)/C(=N/NC(N)=O)C(C(O)CC2CCC(=O)NC2=O)C1` (configuration not stated) as the molecule, how does the growth [1] read?
A: 33.6%

Q: What about the growth [2] of the same molecule?
A: 18.9%

Q: And the growth [3]?
A: 15.9%

Q: And the growth [4]?
A: 53.9%

Q: What about the growth [10] of the same molecule?
A: 35.5%

Q: What about the growth [6] of the same molecule?
A: 71.1%

Q: What about the growth [7] of the same molecule?
A: 15.6%

Q: What about the growth [8] of the same molecule?
A: 23%

Q: What about the growth [9] of the same molecule?
A: 48.5%

Q: What does the source list for `O=Cc1c[nH]c2ccc(NC(=O)OCc3ccccc3)cc12`?
A: growth [1]: 106%; growth [2]: 90.3%; growth [3]: 106%; growth [4]: 88.1%; growth [5]: 108%; growth [6]: 231%; growth [7]: 83.8%; growth [8]: 152%; growth [9]: 80.4%

Q: With `C/C(=N/N=C(N)N)c1ccc(Cl)cc1` as the molecule, how does the growth [1] read?
A: 87.8%

Q: And the growth [2]?
A: 90.8%

Q: And the growth [3]?
A: 78.2%

Q: And the growth [4]?
A: 55.3%

Q: What about the growth [5] of the same molecule?
A: 96.1%

Q: What about the growth [6] of the same molecule?
A: 188%

Q: What about the growth [7] of the same molecule?
A: 87.9%

Q: And the growth [8]?
A: 145%

Q: And the growth [9]?
A: 83.3%

Q: With `C=C(C)[C@H]1CC/C(C)=C/CC[C@]2(C)O[C@H]2CC/C(C=O)=C\C1O` (some centres not stated) as the molecule, how does the growth [1] read?
A: 103%

Q: What about the growth [2] of the same molecule?
A: 101%

Q: What about the growth [3] of the same molecule?
A: 58.1%

Q: And the growth [4]?
A: 106%

Q: And the growth [5]?
A: 99%

Q: And the growth [6]?
A: 143%

Q: And the growth [7]?
A: 137%

Q: And the growth [8]?
A: 142%

Q: What about the growth [9] of the same molecule?
A: 120%

Q: How did the growth [1] turn out when `O=C1C2C3C=CC(O3)C2C(=O)N1Nc1ccccc1` (configuration not stated) was run?
A: 101%

Q: What about the growth [2] of the same molecule?
A: 107%

Q: What about the growth [3] of the same molecule?
A: 101%

Q: What about the growth [4] of the same molecule?
A: 103%

Q: What about the growth [10] of the same molecule?
A: 93.5%

Q: What about the growth [6] of the same molecule?
A: 68.1%

Q: And the growth [7]?
A: 96.1%

Q: And the growth [8]?
A: 101%

Q: What about the growth [9] of the same molecule?
A: 126%

Q: `O=C(N1CCC(CN=c2cc3n(-c4ccc(Cl)cc4)c4ccccc4nc-3cc2Nc2ccc(Cl)cc2)CC1)N1CC1` was tested. Which growth [1] did it give?
A: -62.5% (active)

Q: And the growth [2]?
A: -76% (active)

Q: What about the growth [3] of the same molecule?
A: -96.3% (active)

Q: What about the growth [4] of the same molecule?
A: -42.9% (active)

Q: And the growth [5]?
A: -71.7% (active)

Q: And the growth [6]?
A: -59.9% (active)

Q: What about the growth [8] of the same molecule?
A: -22.6% (active)

Q: What about the growth [9] of the same molecule?
A: -74.5% (active)

Q: `CSc1ncc2ncn(C3OC(CO)C(O)C3O)c2n1` (configuration not stated) was tested. Which growth [1] did it give?
A: 107%

Q: What about the growth [2] of the same molecule?
A: 120%

Q: What about the growth [3] of the same molecule?
A: 111%

Q: What about the growth [4] of the same molecule?
A: 122%

Q: What about the growth [5] of the same molecule?
A: 105%

Q: What about the growth [6] of the same molecule?
A: 99.6%

Q: What about the growth [7] of the same molecule?
A: 99%

Q: And the growth [9]?
A: 111%

Q: For `COC(=O)[C@]1(C(C)C)N[C@H](c2cn(-c3ccccc3)nc2-c2ccccc2)[C@@H]2C(=O)N(c3ccc(Cl)cc3)C(=O)[C@@H]21`, which growth [1] is on record?
A: 102%

Q: And the growth [2]?
A: 97.3%

Q: What about the growth [3] of the same molecule?
A: 59.5%

Q: What about the growth [4] of the same molecule?
A: 113%

Q: And the growth [10]?
A: 77.5%

Q: What about the growth [6] of the same molecule?
A: 107%

Q: Which results are given for `O=C(Nc1ccc(Cl)cc1)Nc1ccc(Oc2nncc3ccccc23)cc1`?
A: growth [1]: 26.7%; growth [2]: -3.83% (active); growth [3]: -51.6% (active); growth [4]: 27.5%; growth [10]: 18.7%; growth [6]: 24.5%; growth [7]: 8.7% (active); growth [8]: 3.99% (active); growth [9]: 2.64% (active)

Q: `O=C(/C=C/c1ccccc1Cl)c1ccc(O)cc1` was tested. Which growth [1] did it give?
A: 84.8%

Q: What about the growth [2] of the same molecule?
A: 67.3%

Q: What about the growth [3] of the same molecule?
A: 43.6%

Q: What about the growth [4] of the same molecule?
A: 78.6%

Q: And the growth [5]?
A: 78.9%

Q: And the growth [6]?
A: 91.9%

Q: What about the growth [7] of the same molecule?
A: 30.6%

Q: And the growth [8]?
A: 55.1%

Q: And the growth [9]?
A: 27.9%
